Assay outcomes from PubChem.
CYP2C9 activ = human CYP2C9 activators, primary screen, biochemical, luminescence. 1.4% of 96,000 active. Cytochrome P450 2C9 (Homo sapiens), P11712. recombinant CYP2C9, luciferin-H conversion; stronger effect = higher value; factor 1 = untreated enzyme, 0 = blocked. activation factor at 5 µM;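 active = activation factor of 2 or more for CYP2C9 at a 5 µM dose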;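 also: 0 = sulfaphenazole-blocked wells and 1 = vehicle-only wells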
Target sequence (P11712 whole entry, looked up): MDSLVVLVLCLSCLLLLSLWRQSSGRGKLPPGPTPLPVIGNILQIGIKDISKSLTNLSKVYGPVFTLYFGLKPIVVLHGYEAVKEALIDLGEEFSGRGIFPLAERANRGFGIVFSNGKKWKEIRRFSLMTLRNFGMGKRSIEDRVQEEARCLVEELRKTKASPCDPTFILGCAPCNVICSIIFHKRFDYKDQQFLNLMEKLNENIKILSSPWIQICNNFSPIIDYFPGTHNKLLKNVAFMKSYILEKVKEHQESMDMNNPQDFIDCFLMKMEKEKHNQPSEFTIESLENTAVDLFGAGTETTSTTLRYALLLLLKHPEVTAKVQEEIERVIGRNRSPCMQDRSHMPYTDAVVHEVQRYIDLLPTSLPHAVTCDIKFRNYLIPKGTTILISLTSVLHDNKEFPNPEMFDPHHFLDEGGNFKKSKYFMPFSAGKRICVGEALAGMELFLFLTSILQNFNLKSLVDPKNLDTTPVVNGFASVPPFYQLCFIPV
CYP2C19 activ = human CYP2C19 activators, primary screen, biochemical, luminescence. Cytochrome P450 2C19 (Homo sapiens), P33261. recombinant CYP2C19, luciferin-H EGE luminescence; stronger effect = higher value; 0 = fully inhibited enzyme, 1 = untreated enzyme. activation factor at 5 µM. 96,000 tested, under 10 active. AID 1025, 2008;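 active = activation factor of at least 2 at 5 µM in the primary screen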;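 also: 0 = wells with 2.5 mM tranylcypromine and 1 = vehicle-only wells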
CYP2C19 inhib = blockers of cytochrome P450 2C19 activity – biochemical, luminescence, ADME assay, primary screen. CYP2C19 Supersomes, luciferin-H EGE luminescence, 30 min. inhibition, % at 5 µM. 21% of 96,000 active;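 active = CYP2C19 inhibition above a set limit at 5 µM in the primary screen, cut at about 50% in these data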;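 also: plate controls were negative control wells for no effect and 2.5 mM tranylcypromine positive control for full effect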
CYP2C9 inh = blockers of cytochrome P450 2C9 activity – biochemical, luminescence, ADME assay, primary screen | CYP2C9 Supersomes, luciferin-H conversion | 20% of 96,000 active | inhibition, % at 5 µM | P11712;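 active = blocking of liver enzyme CYP2C9 beyond about 50% at 5 µM, limit read from the data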
PLAP activator = PLAP enzyme activators, biochemical, luminescence, HTS | purified PLAP enzyme, luminescent substrate read-out; stronger effect = higher value | activation fold at 20 µM | 1.2% of 96,000 active | AID 696, 2007; in the data active = activation fold above about 2
* = called active by the depositor. Hits are enriched below; roughly 31% of the tested compounds scored in any of these assays.

SMILES | CYP2C9 activ | CYP2C19 activ | CYP2C19 inhib | CYP2C9 inh | PLAP activator
Cc1cc(S(=O)(=O)NCc2cccnc2)ccc1-n1cnnn1 | 1.2 | 0.6 | 37.1 | -18.7 | 0.8
Cc1ccc(NS(=O)(=O)c2ccc(N3C(=O)CCC3=O)cc2)cc1 | 0.6 | 0.4 | 64.3* | 44.2 | 0.9
Cc1ccc(C)c(C(=O)COC(=O)c2ccc(Br)o2)c1 | 1.7 | 0.7 | 27.0 | -71.3 | 0.7
C=CCSc1nnc(NC(=O)CSc2nc3ccccc3[nH]2)s1 | 0.1 | 0.4 | 61.6* | 87.0* | 0.9
Clc1ccc(C2C3=C(Nc4ncnn42)c2ccccc2CC3)cc1 (stereo not given) | 0.3 | 0.2 | 79.7* | 68.8* | 1.5
COc1ccc(OC)c(S(=O)(=O)N2CCC(C(=O)NC(C)c3ccccc3)CC2)c1 (stereo not given) | 2.9* | 0.6 | 39.4 | -192.3 | 1.2
Oc1ccc(/C=C/c2nc(-c3ccccc3O)n(-c3ccccc3)n2)cc1 | 0.5 | 1.1 | -15.0 | 49.4 | 1
CCCc1[nH][nH]c(=O)c1C(c1ccc(Br)cc1)C(C#N)C#N (stereo not given) | 0.4 | 0.6 | 43.4 | 61.2* | 1.8
CCOC(=O)C1CCN(C(=O)c2ccc3c(c2)OCO3)CC1 | 0.8 | 0.6 | 42.7 | 21.9 | 0.8
CC1CCN(Cc2ccc(NC(=O)C3CCN(c4nnc(-n5cccc5)s4)CC3)cc2)CC1 | 0.5 | 0.4 | 56.0* | 46.1 | 1.4
O=C(Oc1ccccc1C(=O)Oc1ccccc1)c1ccco1 | 0.5 | 0.6 | 37.6 | 46.8 | 0.9
CCCCc1[nH]c(=O)c(C#N)c2c1CCCC2 | 0.8 | 0.9 | 7.6 | 23.5 | 1
COn1c(SC2CCCCC2)nc2ccccc2c1=O | 0.2 | 0.2 | 78.0* | 81.7* | 1.5
O=C(NCc1ccc2c(c1)OCO2)c1ccc(-c2ccc(Cl)cc2)o1 | 0 | 0.8 | 22.7 | 99.5* | 0.9
CCCc1[nH]nc2c1C(c1ccc(O)cc1OCC)C(C#N)=C(N)O2 (stereo not given) | 0.5 | 0.2 | 76.0* | 53.2* | 0.7
O=C(NCc1ccc(N2CCCC2=O)cc1)c1cn(Cc2ccccc2)nn1 | 0.9 | 1 | 3.6 | 8.0 | 0.9
Cc1cc(OCC(=O)N2CCOCC2)c(C(C)C)cc1Cl | 0.9 | 0.2 | 79.8* | 14.4 | 1.1
CCOC(=O)C(NC(=O)Nc1ccccc1)(OCC)C(F)(F)F (stereo not given) | 0.8 | 0.5 | 50.3* | 19.9 | 0.8
COc1ccc(CNC(=O)c2cccc(N3CCCC3=O)c2)cc1 | 0.3 | 0.3 | 71.6* | 71.4* | 0.9
COc1ccccc1-n1c(SCC(=O)O)nnc1-c1ccc(S(=O)(=O)N2CCCCC2)cc1 | 0.5 | 0.8 | 19.3 | 48.1 | 1.6
COCCn1nnnc1C(c1cccc(OC)c1OC)N1CCN(C2CCCCC2)CC1 (stereo not given) | 0.9 | 1 | 2.4 | 12.4 | 1.7
Cc1ccc(S(=O)(=O)N2CCOCC2)c(C)c1-n1cnnn1 | 3* | 1.1 | -8.6 | -197.6 | 0.8
Cc1cccc(NC(=O)Cc2cccs2)n1 | 1 | 0.9 | 12.0 | -4.3 | 1.2
CCC1=NN(C(=O)C(=O)NCCc2ccccc2)C(O)(C(F)(F)F)C1 (stereo not given) | 0.8 | 0.9 | 6.8 | 15.7 | 1.3
CCOc1cc2[nH]c(=S)n(CCCCC(=O)NCc3ccco3)c(=O)c2cc1OCC | 0.3 | 1 | -1.3 | 72.2* | 1.2
SMILES | CYP2C9 activ | CYP2C19 activ | CYP2C19 inhib | CYP2C9 inh | PLAP activator
Nc1c(Cl)cc(Cl)cc1C(=O)OCC(=O)N1CCCC1 | 1.3 | 0.8 | 24.9 | -32.8 | 0.9
CCn1c(=O)n(CC(=O)N(C)Cc2ccccc2)c(=O)c2ccccc21 | 0.8 | 0.4 | 64.7* | 15.5 | 1.2
CCOC(=O)/C(N=Nc1ccc(F)cc1)=C(/O)c1ccc([N+](=O)[O-])cc1 | 0.8 | 0.8 | 18.2 | 15.6 | 0.7
Cc1nc(-n2ncc(C#N)c2N)c2c3c(sc2n1)CCC3 | 0.9 | 1 | -3.0 | 6.1 | 0.8
Cc1cc(NS(=O)(=O)c2ccccc2)cc(Cl)c1O | 1.7 | 0 | 100.1* | -73.9 | 0.9
CCCCCCN=CC1=C(O)CC(C)(C)CC1=O | 0.8 | 0.8 | 20.6 | 18.3 | 1.2
COc1cc(/C=C/c2cc(OC(C)=O)c3ccccc3n2)c(OC(C)=O)c([N+](=O)[O-])c1 | 0.2 | 0.2 | 75.4* | 79.3* | 0.9
COc1ccc(C2C(C#N)=C(SCC(=O)Nc3ccc(C)cc3)NC3=C2C(=O)CC(C)(C)C3)cc1 (stereo not given) | 0.9 | 0.9 | 7.9 | 8.4 | 0.9
O=C(CSc1ccc2nnc(-c3ccc(F)cc3)n2n1)NCC1CCCO1 (stereo not given) | 1.1 | 1.1 | -9.9 | -6.2 | 1
OC(COCC1COc2ccccc2O1)CN1CCN(c2ccccc2F)CC1 (stereo not given) | 1 | 0.9 | 7.5 | -0.5 | 1.3
Cc1ccc(S(=O)(=O)Nc2ccc(S(=O)(=O)NC(C)(C)C)cc2)cc1 | 0.1 | 0.5 | 48.1 | 86.6* | 1.3
O=C(O)CCC(=O)CCC(=O)c1ccccc1 | 1 | 1 | 3.7 | -1.8 | 1.1
CCOC(=O)c1c(NC(=O)c2cccs2)sc(C)c1CC | 1 | 0.6 | 44.1 | 4.2 | 1.1
CCN(CC)S(=O)(=O)c1cccc(C(=O)N[C@H](C(=O)OCC(N)=O)C(C)C)c1 | 0.7 | 0.9 | 9.2 | 28.1 | 1.1
COc1ccc(OC)c(NC(=O)COc2ccc(S(=O)(=O)NC(C)C)cc2)c1 | 0.6 | 0.5 | 45.6 | 44.0 | 0.8
CCOC(=O)c1c(NC(=O)c2cccs2)sc2c1CCC2 | 0.8 | 0.8 | 19.5 | 23.1 | 1
CCOC(=O)c1[nH]c(=O)[nH]c1CSc1nc(C)cc(C)n1 | 1.1 | 0.9 | 6.9 | -13.9 | 2.2*
NC1=NC(c2ccc(Cl)cc2)n2c(nc3ccccc32)N1 (stereo not given) | 0.9 | 0.1 | 88.5* | 10.5 | 1.7
C1=Nc2c(Nc3ccccc3)ncnc2Oc2ccccc21 | 0.4 | 0.5 | 54.0* | 61.9* | 0.8
Cc1nc(SCC(=O)NCc2ccc3c(c2)OCO3)c(C#N)c2c1CCCC2 | 0.1 | 0.2 | 84.3* | 86.7* | 0.7
CN(CCOc1ccc(Cl)cc1)c1ccc(S(=O)(=O)N2CCCCC2)cn1 | 1.3 | 0.6 | 37.5 | -31.0 | 1.3
COc1cccc(NC(=O)CSC2=C(C#N)C(c3ccco3)C3=C(CCCC3=O)N2)c1 (stereo not given) | 0.3 | 0.4 | 59.8* | 66.0* | 1
COc1nnc(-c2ccc(N3CCOCC3)c(NC(=O)c3ccco3)c2)c2ccccc12 | 0.3 | 0.8 | 25.0 | 65.3* | 1
O=C(c1ccccc1)c1nnc(-c2ccncc2)o1 | 0.8 | 0.3 | 70.6* | 18.8 | 1.2
Cn1c(CNC(=O)Nc2cccc(Cl)c2)nnc1SCc1ccccc1 | 1 | 1 | 1.2 | 1.2 | 0.9
Cc1ccccc1N(Cc1ccccc1F)S(C)(=O)=O | 0.3 | 0.1 | 94.6* | 70.1* | 0.9
